# Measured values from the supplement of paper PMC11741263, “Chemoproteomic Profiling of C. albicans for Characterization of Anti-fungal Kinase Inhibitors” (bioRxiv, 2025).
# Compound: Cc1[nH]nc2ccc(-c3cc(OC[C@@H](N)Cc4ccccc4)cnc3-c3ccoc3)cc12
# Test: MIB bead binding, log2 fold change vs DMSO (log2 ratio); higher = less competition (weaker engagement)
# Sequence of UniProt Q5AG71 (Q5AG71 whole entry): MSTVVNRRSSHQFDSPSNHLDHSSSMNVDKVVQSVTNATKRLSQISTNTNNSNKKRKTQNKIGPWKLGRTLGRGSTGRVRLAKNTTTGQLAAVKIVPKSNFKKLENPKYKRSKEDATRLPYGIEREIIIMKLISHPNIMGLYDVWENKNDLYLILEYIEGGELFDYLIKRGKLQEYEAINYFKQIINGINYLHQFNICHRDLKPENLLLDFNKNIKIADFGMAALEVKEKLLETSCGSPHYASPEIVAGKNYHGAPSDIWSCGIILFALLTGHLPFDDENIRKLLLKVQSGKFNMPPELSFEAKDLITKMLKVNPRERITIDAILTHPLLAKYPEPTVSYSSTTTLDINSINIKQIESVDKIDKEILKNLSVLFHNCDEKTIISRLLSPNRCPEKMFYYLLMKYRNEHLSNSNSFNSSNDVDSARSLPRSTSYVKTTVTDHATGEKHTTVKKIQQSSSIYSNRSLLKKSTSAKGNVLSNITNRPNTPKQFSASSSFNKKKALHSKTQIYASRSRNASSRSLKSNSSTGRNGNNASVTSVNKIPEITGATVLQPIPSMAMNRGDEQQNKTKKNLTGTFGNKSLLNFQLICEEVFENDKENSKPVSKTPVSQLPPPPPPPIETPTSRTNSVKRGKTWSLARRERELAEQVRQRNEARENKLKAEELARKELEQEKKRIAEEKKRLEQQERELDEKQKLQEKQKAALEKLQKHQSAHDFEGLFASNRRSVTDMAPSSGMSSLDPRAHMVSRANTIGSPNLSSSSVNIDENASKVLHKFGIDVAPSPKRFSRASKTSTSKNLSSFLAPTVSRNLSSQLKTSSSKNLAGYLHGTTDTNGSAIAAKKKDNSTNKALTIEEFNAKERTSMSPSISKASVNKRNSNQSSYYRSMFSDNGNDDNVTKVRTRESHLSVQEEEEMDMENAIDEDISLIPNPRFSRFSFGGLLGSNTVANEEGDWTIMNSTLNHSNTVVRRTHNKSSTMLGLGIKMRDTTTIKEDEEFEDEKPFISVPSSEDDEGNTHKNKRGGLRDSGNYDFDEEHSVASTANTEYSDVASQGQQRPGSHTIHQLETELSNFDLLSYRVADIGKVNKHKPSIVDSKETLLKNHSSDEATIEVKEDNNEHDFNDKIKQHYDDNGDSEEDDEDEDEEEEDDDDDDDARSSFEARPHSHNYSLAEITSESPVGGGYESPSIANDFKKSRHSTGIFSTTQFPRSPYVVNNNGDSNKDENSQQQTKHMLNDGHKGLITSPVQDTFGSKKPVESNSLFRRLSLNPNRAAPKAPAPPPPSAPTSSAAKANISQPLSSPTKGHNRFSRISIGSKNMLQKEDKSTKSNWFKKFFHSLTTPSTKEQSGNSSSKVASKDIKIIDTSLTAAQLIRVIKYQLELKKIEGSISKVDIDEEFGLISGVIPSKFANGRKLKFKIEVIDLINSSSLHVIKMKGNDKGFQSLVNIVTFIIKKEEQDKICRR
# Sequence of UniProt P52497 (P52497 whole entry): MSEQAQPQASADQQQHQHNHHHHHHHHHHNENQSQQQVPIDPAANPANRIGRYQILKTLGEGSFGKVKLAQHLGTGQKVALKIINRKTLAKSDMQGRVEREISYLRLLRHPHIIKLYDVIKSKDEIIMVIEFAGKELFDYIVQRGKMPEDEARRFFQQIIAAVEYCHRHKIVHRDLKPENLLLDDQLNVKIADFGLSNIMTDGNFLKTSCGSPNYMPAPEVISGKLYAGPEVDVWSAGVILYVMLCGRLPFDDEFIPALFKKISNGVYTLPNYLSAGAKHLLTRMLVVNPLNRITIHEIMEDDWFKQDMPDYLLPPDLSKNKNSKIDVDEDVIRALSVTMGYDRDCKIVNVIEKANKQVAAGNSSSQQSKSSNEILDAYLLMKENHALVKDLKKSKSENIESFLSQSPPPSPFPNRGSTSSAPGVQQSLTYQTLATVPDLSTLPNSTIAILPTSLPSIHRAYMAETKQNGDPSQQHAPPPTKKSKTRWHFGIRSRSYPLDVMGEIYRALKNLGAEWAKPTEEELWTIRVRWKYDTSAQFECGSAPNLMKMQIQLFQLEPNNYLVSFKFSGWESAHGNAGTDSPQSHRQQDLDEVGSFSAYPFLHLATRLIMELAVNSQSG
# Sequence of UniProt O75460 (O75460 whole entry, looked up): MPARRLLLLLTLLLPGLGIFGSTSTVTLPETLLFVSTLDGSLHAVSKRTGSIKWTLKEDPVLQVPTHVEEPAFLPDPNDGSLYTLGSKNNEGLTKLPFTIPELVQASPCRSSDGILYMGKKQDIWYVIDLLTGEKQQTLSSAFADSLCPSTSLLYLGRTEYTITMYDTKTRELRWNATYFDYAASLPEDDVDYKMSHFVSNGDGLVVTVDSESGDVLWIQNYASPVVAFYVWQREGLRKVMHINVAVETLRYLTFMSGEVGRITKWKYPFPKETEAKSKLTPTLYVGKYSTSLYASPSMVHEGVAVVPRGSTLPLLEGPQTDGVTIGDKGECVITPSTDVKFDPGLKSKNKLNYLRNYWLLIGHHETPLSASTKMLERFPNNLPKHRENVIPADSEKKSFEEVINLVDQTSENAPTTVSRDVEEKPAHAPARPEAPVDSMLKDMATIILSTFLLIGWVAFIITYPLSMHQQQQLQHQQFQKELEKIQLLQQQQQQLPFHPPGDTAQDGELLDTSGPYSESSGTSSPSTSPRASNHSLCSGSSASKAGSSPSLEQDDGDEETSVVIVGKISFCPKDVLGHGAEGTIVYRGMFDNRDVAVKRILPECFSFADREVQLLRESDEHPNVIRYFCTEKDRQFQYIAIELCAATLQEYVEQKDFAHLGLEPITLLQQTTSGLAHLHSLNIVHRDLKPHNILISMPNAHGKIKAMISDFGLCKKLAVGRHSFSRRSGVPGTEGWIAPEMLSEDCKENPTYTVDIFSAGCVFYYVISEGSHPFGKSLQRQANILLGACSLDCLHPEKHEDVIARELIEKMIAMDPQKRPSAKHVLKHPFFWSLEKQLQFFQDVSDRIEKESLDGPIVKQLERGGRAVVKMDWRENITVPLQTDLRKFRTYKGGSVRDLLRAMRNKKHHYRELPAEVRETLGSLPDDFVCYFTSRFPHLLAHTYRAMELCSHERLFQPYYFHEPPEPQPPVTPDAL
# Sequence of UniProt Q59W62 (Q59W62 whole entry): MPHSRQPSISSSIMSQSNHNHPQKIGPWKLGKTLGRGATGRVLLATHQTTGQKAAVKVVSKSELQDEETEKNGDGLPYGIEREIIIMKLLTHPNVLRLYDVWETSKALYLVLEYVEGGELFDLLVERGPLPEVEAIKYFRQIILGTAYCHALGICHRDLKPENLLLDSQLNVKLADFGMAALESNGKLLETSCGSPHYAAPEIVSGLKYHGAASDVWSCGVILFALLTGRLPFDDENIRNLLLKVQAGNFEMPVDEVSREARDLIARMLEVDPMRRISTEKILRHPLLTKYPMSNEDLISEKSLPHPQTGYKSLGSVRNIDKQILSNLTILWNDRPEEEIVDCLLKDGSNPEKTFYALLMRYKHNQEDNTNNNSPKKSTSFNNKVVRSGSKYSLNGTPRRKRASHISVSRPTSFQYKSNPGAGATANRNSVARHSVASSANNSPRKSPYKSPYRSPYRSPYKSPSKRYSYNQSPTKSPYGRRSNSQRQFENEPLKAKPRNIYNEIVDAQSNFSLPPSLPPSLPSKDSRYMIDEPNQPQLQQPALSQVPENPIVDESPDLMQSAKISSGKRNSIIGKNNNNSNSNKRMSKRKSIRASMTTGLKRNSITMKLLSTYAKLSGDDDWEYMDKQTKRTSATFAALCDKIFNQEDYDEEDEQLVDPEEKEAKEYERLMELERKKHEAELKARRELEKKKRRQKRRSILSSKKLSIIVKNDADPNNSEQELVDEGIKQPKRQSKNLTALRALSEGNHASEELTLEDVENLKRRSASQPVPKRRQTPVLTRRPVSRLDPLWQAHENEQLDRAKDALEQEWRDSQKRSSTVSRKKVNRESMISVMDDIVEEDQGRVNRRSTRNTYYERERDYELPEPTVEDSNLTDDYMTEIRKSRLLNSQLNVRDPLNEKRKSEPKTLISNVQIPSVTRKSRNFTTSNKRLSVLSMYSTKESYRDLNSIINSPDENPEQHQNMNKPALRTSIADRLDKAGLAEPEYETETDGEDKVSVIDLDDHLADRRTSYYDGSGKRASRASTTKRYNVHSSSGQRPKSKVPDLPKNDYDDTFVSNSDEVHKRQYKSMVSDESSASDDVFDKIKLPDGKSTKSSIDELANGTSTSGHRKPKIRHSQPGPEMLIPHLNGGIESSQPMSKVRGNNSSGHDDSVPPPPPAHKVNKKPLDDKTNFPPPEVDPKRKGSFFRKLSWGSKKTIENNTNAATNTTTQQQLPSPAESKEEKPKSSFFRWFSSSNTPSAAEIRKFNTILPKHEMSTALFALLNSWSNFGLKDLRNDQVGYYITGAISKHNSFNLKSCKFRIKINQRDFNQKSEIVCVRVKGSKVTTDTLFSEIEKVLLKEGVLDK
# Sequence of UniProt P50613 (P50613 whole entry, looked up): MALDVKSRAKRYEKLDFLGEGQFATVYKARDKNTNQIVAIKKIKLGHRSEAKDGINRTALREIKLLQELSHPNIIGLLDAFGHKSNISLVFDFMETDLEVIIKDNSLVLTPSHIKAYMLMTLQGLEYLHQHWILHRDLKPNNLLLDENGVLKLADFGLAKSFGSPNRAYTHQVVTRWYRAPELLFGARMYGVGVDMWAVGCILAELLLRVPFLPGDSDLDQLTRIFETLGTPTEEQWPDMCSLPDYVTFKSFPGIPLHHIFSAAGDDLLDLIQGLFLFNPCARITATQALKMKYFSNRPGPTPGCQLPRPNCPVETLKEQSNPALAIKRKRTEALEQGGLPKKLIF
# Sequence of UniProt P43063 (P43063 whole entry): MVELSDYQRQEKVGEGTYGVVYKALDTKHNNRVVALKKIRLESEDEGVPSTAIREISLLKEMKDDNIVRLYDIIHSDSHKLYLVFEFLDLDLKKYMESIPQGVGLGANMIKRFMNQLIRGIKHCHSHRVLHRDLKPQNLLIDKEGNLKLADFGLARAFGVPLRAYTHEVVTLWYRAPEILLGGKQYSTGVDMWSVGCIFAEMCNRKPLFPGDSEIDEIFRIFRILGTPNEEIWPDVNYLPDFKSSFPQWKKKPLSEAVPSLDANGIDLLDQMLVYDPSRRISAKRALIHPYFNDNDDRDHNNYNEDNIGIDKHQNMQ
target,measurement,setting,value
RCK2,MIB bead binding (log2),0.1 µM,-0.0134
same,MIB bead binding (log2),1 µM,-0.109
same,MIB bead binding (log2),10 µM,-0.886
orf19.4575,MIB bead binding (log2),0.1 µM,-0.428
same,MIB bead binding (log2),1 µM,-0.272
same,MIB bead binding (log2),10 µM,-2.61
RIM8 (UniProt Q9UW13),MIB bead binding (log2),0.1 µM,-0.206
same,MIB bead binding (log2),1 µM,-0.122
same,MIB bead binding (log2),10 µM,-2.22
GIN4 (UniProt Q59W62),MIB bead binding (log2),0.1 µM,-0.016
same,MIB bead binding (log2),1 µM,-0.162
same,MIB bead binding (log2),10 µM,-0.625
CKA2,MIB bead binding (log2),0.1 µM,0.0997
same,MIB bead binding (log2),1 µM,0.026
same,MIB bead binding (log2),10 µM,-1.17
KSP1,MIB bead binding (log2),0.1 µM,0.0498
same,MIB bead binding (log2),1 µM,-0.354
same,MIB bead binding (log2),10 µM,-0.384
NPR1 (UniProt P16066),MIB bead binding (log2),0.1 µM,0.0428
same,MIB bead binding (log2),1 µM,-0.0888
same,MIB bead binding (log2),10 µM,-0.75
CDC28 (UniProt P43063),MIB bead binding (log2),0.1 µM,0.12
same,MIB bead binding (log2),1 µM,0.127
same,MIB bead binding (log2),10 µM,-0.931
RTK1,MIB bead binding (log2),0.1 µM,0.0613
same,MIB bead binding (log2),1 µM,0.118
same,MIB bead binding (log2),10 µM,-1.04
MKK2 (UniProt P36507),MIB bead binding (log2),0.1 µM,0.148
same,MIB bead binding (log2),1 µM,-0.183
same,MIB bead binding (log2),10 µM,-1.11
TPK2,MIB bead binding (log2),0.1 µM,-0.0872
same,MIB bead binding (log2),1 µM,0.0369
same,MIB bead binding (log2),10 µM,-2.41
RIM11,MIB bead binding (log2),0.1 µM,-0.208
same,MIB bead binding (log2),1 µM,-0.891
same,MIB bead binding (log2),10 µM,-3.89
MKC1,MIB bead binding (log2),0.1 µM,-0.00282
same,MIB bead binding (log2),1 µM,0.0129
same,MIB bead binding (log2),10 µM,-1.76
HOG1 (UniProt Q92207),MIB bead binding (log2),0.1 µM,0.146
same,MIB bead binding (log2),1 µM,0.244
same,MIB bead binding (log2),10 µM,-0.916
YPK1,MIB bead binding (log2),0.1 µM,-0.0854
same,MIB bead binding (log2),1 µM,-0.539
same,MIB bead binding (log2),10 µM,-1.48
MCK1,MIB bead binding (log2),0.1 µM,-0.0754
same,MIB bead binding (log2),1 µM,0.0618
same,MIB bead binding (log2),10 µM,-1.02
CAK1 (UniProt P50613),MIB bead binding (log2),0.1 µM,-0.167
same,MIB bead binding (log2),1 µM,0.067
same,MIB bead binding (log2),10 µM,-2.18
AKL1,MIB bead binding (log2),0.1 µM,-0.106
same,MIB bead binding (log2),1 µM,-1.01
same,MIB bead binding (log2),10 µM,-5.4
orf19.6492,MIB bead binding (log2),0.1 µM,-0.282
same,MIB bead binding (log2),1 µM,-0.0346
same,MIB bead binding (log2),10 µM,-3.3
SNF1 (UniProt P52497),MIB bead binding (log2),0.1 µM,-0.272
same,MIB bead binding (log2),1 µM,-0.136
same,MIB bead binding (log2),10 µM,-1.78
Yck22,MIB bead binding (log2),0.1 µM,-0.049
same,MIB bead binding (log2),1 µM,-0.35
same,MIB bead binding (log2),10 µM,-2.01
IRE1 (UniProt O75460),MIB bead binding (log2),0.1 µM,-0.11
same,MIB bead binding (log2),1 µM,0.0485
same,MIB bead binding (log2),10 µM,-0.0877
POM1,MIB bead binding (log2),0.1 µM,-0.418
same,MIB bead binding (log2),1 µM,-0.345
same,MIB bead binding (log2),10 µM,-2.53
TOR1,MIB bead binding (log2),0.1 µM,-0.226
same,MIB bead binding (log2),1 µM,0.207
same,MIB bead binding (log2),10 µM,-1.59
HSL1 (UniProt Q5AG71),MIB bead binding (log2),0.1 µM,0.351
same,MIB bead binding (log2),1 µM,0.197
same,MIB bead binding (log2),10 µM,-0.67
